Each structure is given as a SMILES string. About 83,000 compounds went through this panel and 20% of them were active in at least one assay; those are over-represented in the sample as a whole.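 Activity criterion: percent growth below 10, measured after cells in 96-well plates were exposed to a single compound concentration for 48 hours.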 Values without a mark were called inactive. Activity calls are given as the source filed them.

The subject of the experiment is HL-60(TB) leukemia. Briefly: NCI-60 one-dose screen, 48 h (100 = growth as untreated, 0 = no growth, -100 = all killed). The conditions noted are these: 10 µM unless noted.
Regarding `CN(C)c1ccc(-c2ccc(-c3ccc(C(=N)N)c(F)c3)s2)cc1`, the growth is -46.1% (active).

As for `CCCCOc1nc2cc(Cl)ccc2cc1/C=C/c1cc(/C=C/c2cc3ccc(Cl)cc3nc2OCCCC)n(-c2ccccc2)n1`, the growth is 77.8%.

On to `COc1ccc(NC(=O)c2ccc(Cl)cc2Cl)cc1`, for which the growth was 103%.

As to `Nc1c(C(=O)Nc2cccc3cnccc23)sc2nc3c(cc12)C(=O)CCC3`, the growth is 60.2%.

For the compound `O=C1Nc2ccccc2/C1=C\c1ccccc1O`, the growth is 75.2%.

In the case of `O=C(Nc1ccc(Oc2ccc(Nc3nc4ccccc4s3)cc2)cc1)Nc1ccc(Cl)c(C(F)(F)F)c1`, the growth was -19.3% (active).

For the compound `CCC(CO)Nc1nc2ccc(Cl)cc2c2ccccc12` (stereo not given), the growth was 25%.

Take `CCCCC(=O)N(c1ccc(Nc2c3ccccc3nc3cc([N+](=O)[O-])ccc23)cc1)S(C)(=O)=O`: the growth was 68.3%.

For `Cc1c(Cn2c(C)nc3c(C(=O)O)cc(N4CCOCC4)cc32)cccc1C(F)(F)F`, the growth was 78.6%.

Consider `O=C(O)/C=C/C(=O)NCc1ccccc1`, for which the growth is 105%.

Turning to `CC1CC=CCC1C1OCC(C)(C)CO1` (stereo not given), the growth is 91.8%.

As for `O=C1/C(=C/c2ccc(O)cc2)CSc2ccc(Cl)cc21`, the growth was 22.7%.

For `Oc1ccc(Nc2ccccc2)cc1`, the growth is 66.5%.

For the compound `O=C(NCc1ccco1)C1CCN(S(=O)(=O)c2ccc(Cl)cc2)CC1`, the growth was 19.1%.

For the compound `NCCCNc1nc2ccccc2c2c(=O)c3cccc(Cl)c3sc12`, the growth is -45% (active).

As for `COc1cc(Cc2cc(-c3ccccc3)n[nH]c2=O)cc(OC)c1OC`, the growth was 53.4%.

As to `O=C(N/N=C/c1ccccc1Cl)c1ccccc1Nc1ccnc(C(F)(F)F)c1`, the growth was -20.1% (active).

In the case of `CC(C)(CCN=C(N)Nc1ccccn1)c1ccc(C(F)(F)F)cc1`, the growth is -52.7% (active).

In the case of `C=C1CC/C=C(\C)C(=O)C[C@@H]2[C@@H]1CC2(C)C`, the growth is 105%.

As for `COc1ccc(/C=C/C=C\C(=O)c2ccc(-n3ccnc3)cc2)cc1`, the growth was 66.9%.

On to `O=C(CCc1nnc(SCc2ccccc2)s1)c1nc2ccccc2[nH]1`, for which the growth was 92.3%.

Turning to `O=C(CCNCc1ccccc1)c1ccccc1`, the growth is 104%.

As to `N=C(N)c1ccc(-c2ccc(-c3ccc(Cl)cc3Cl)o2)nc1`, the growth is -26.7% (active).

For `O=C(Nc1ccc(Cl)cc1)c1cc(NCc2cc(O)ccc2O)ccc1O`, the growth is 0.347% (active).

In the case of `CN(Cc1ccccc1)Cc1ccc([N+](=O)[O-])cc1I`, the growth was 85%.

For the compound `CC(=O)/C=C/c1cc2cc(Cl)ccc2[nH]c1=O`, the growth was 54.5%.

Turning to `FC(F)(F)c1cc(N2CCCCC2)nc(NCCCNc2ccnc3cc(Cl)ccc23)n1`, the growth was 42.1%.

`COc1cc(NS(C)(=O)=O)ccc1Nc1c2ccc([N+](=O)[O-])cc2nc2c(C)cccc12`: the growth is -26.6% (active).

Turning to `Clc1ccc2c(NCCNc3nc(N4CCCC4)nc4ccccc34)ccnc2c1`, the growth was -70% (active).

Consider `COc1cc2c(c(OC)c1OC)C(=O)/C(=C/c1cc(C)c(O)c(C)c1)S2`, for which the growth is 13.6%.

On to `Cc1ncc(C(=O)Nc2ccc(CN3CCN(C)CC3)c(C(F)(F)F)c2)cc1C#Cc1cnc(N)c2cnccc12`, for which the growth is 16.1%.

Consider `COc1cc2nc(N3CCCC3)nc(NCCc3ccccc3)c2cc1OC`, for which the growth is -53.6% (active).

As for `CC(C)CCNCC(C)(C)O`, the growth was 99.3%.

Consider `CCCS(=O)(=O)Nc1cccc(Nc2ncnc3cc(NC(=O)CCl)ccc23)c1Cl`, for which the growth is -35.5% (active).

Turning to `CC(=O)Nc1ccc2c(c1)/C(=C\C=C/c1ccc([N+](C)(C)C)cc1)c1ccccc1-2`, the growth was 43.7%.

Consider `c1ccc(CCNc2c3ccccc3nc3ccccc23)cc1`, for which the growth is 41.3%.

On to `CCn1cc(C2NC(=O)c3cc(F)ccc3N2)c2cccc(Cl)c21` (stereo not given), for which the growth is -50% (active).

For the compound `O=C1N=C(N2CCOCC2)S/C1=C\c1cn(-c2ccccc2)nc1-c1ccccc1`, the growth is 105%.

As to `Nc1ncnc2c1N=C(c1ccc([N+](=O)[O-])cc1)CC(c1ccc3c(c1)OCO3)N2` (stereo not given), the growth was 105%.

For the compound `CN1CCN(CCOc2ccc(-c3cnc4c(-c5ccc(C(F)(F)F)cc5)cnn4c3)cc2)CC1`, the growth is -32.5% (active).
